# Rows were chosen to be rich in hits. Some 21% of all compounds tested hit in one or more screens of this group.
# NS1 function inh = qHTS Assay for Inhibitors of Influenza NS1 Protein Function; Potency, µM (titrated, usually from 46.1 µM); 270,000 tested, 0.4% active; further: actives are rising curves; nearly all actives have a fitted effect of over 50% in size
#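 S. cerevisiae expressing influenza A NS1, grown in glucose, washed, then diluted 1:100 into pH 6.0 -URA galactose medium with 23 nl compound. Growth recovery read as OD600; NS1-free strain serves as control.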
# Cycloheximide cs = Cycloheximide Counterscreen for Small Molecule Inhibitors of Shiga Toxin; cell reporter, cycloheximide protein synthesis inhibition counterscreen; max response, %; 300,000 tested, 12% active; AID 2314, 2010; in the data active means max response mostly above about 13%, no sharp cut-off; inactive means mostly below about 14%; further: read at 38.3 µM for the half of the compounds with a filed dose
# Pf growth 48h = Primary qHTS for delayed death inhibitors of the malarial parasite plastid, 48 hour incubation | P. falciparum luciferase growth in erythrocytes, 48 h | 310,000 tested, 5.9% active | Potency, µM (series often up to 28.7 µM), usual class: inhibitors; active means well fitted inhibition curve with a large enough effect; inconclusive means small, poorly fitted or top-dose-only effect, or another doubt; inactive means no such curve, though single readings can be large or run the other way
#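 Luminescence readout; reporter = integrated firefly luciferase in P. falciparum. RBC culture at 2% hematocrit, 0.1% parasitemia final, 37 C/5% CO2; decreased signal taken as growth inhibition.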
# Shiga inhibitor = A qHTS for Small Molecule Inhibitors of Shiga Toxin | AID 2315, 2010 | 290,000 tested, 9.2% active | Vero cells, Shiga toxin protein synthesis inhibition reporter | inhibition, % at 38.7 µM; in the data active means inhibition mostly above about 28%, no sharp cut-off; inactive means mostly below about 43%
# Pf growth 96h = Primary qHTS for delayed death inhibitors of the malarial parasite plastid, 96 hour incubation; AID 504834, 2011; P. falciparum luciferase reporter growth, 96 h; Potency, µM (series often up to 28.7 µM), actives largely listed as inhibitors; 320,000 tested, 6.9% active; active means well fitted inhibition curve with a large enough effect; inconclusive means small, poorly fitted or top-dose-only effect, or another doubt; inactive means no such curve, though single readings can be large or run the other way
#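 96 h incubation, 37 C, 5% CO2, of luciferase-reporter P. falciparum-infected RBCs (2% hematocrit, 0.05% parasitemia final) with test compounds; endpoint luminescence.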
# SARS PLP yeast = qHTS of Yeast-based Assay for SARS-CoV PLP; S. cerevisiae expressing SARS-CoV PLpro, growth rescue; Potency, µM (top dose mostly 32.9 µM), most hits filed as activators; 330,000 tested, 0.19% active; AID 485353, 2010; further: nearly all actives have a fitted effect of over 55% in size
# Hits are given with their value; i = inactive; ? = inconclusive; nt = no result shown; [ ] = another dose, or the depositor's remark. Unless noted, the call rests on the fitted dose curve.
SMILES,NS1 function inh,Cycloheximide cs,Pf growth 48h,Shiga inhibitor,Pf growth 96h,SARS PLP yeast
COCCn1c(CN(C)Cc2ccccc2)nc2c1c(=O)n(C)c(=O)n2C,i,i,nt,i,5.9µM,i
COC(=O)c1ccc(C(=O)OC)c(NC(=O)CN(C)Cc2ccc(Cl)c(Cl)c2)c1,i,i,10µM,i,?,i
CN1CCN(NC(=O)Nc2ccc(F)cc2)CC1,i,i,i,i,?,i
Cc1cc(NC(=O)c2cnn3c(C(F)F)cc(C4CC4)nc23)no1,i,i,i,i,?,i
CCN(C(C)=O)c1nnc(CSc2nc3ccccc3s2)s1,i,25,i,157,i,i
O=C(/C=C/c1ccc(Cl)cc1Cl)Nc1cccc(S(=O)(=O)NC2=NCCCCC2)c1,i,26,i,13,i,i
O=[N+]([O-])c1ccc(/C=N/N2CCCCC2)cc1,i,34,i,128,i,i
C=C(c1ccccc1C)[n+]1ccccc1,i,i,4.7µM,nt,1.7µM,i
Cc1ccc(C(=O)NCC(=O)OCc2c(F)cccc2Cl)s1,nt,nt,nt,nt,nt,i
CC(NC(=O)c1cc(-c2ccc(O)cc2)on1)c1ccccc1 (stereo not drawn),i,nt,nt,nt,nt,nt
CCOC(=O)c1cnc2c(ccc3ccccc32)c1N,i,34,i,nt,i,i
COC(=O)c1cccc(Cn2cc([N+](=O)[O-])cn2)c1,nt,i,i,i,3.7µM,i
CN(Cc1ccccc1)C(=O)COC(=O)CN1C(=O)c2ccccc2C1=O,nt,nt,nt,nt,nt,i
O=C(Cn1ncc2c(=O)oc3ccccc3c21)NCC1COc2ccccc2O1 (stereo not drawn),i,i,nt,i,1.85µM,i
COc1ccc(-c2nn(-c3ccccc3)cc2C(=O)N(C)CC(=O)Nc2cccc(F)c2)cc1,nt,nt,?,nt,?,i
O=C(Nc1ccc(Cl)cc1Cl)c1ccc(-c2ccccc2)cc1,i,i,i,i,i,i
CN(C)/C=N/NC(=O)c1ccccc1,nt,i,?,i,i,i
COc1cccc(Oc2cn[nH]c2-c2ccc(O)cc2O)c1,i,i,5.2µM,i,i,i
CCc1ccc(S(=O)(=O)NCc2cccs2)cc1,i,i,i,i,i,i
Cc1ccc(S(=O)(=O)N2CCCCC2)cc1NC(=O)COC(=O)c1ccc(O)cc1,nt,i,?,i,0.23µM,i
CCn1c(-c2cc(Br)cc(OC)c2O)nc2cc(S(=O)(=O)N(C)C)ccc21,i,i,?,i,12µM,i
Cc1ccc(/C=N/NC(=O)c2cccs2)s1,i,52,i,85,i,i
Cc1cc2ncc(S(=O)(=O)c3ccccc3)c(N)n2n1,nt,i,?,i,?,i
O=c1sc(N2CCN(c3ccccc3F)CC2)nc2ccsc12,i,37,i,56,?,i
CCC(C)(C)NC(=O)c1ccc2c(c1)OCCO2,nt,16,i,i,i,i
SMILES,NS1 function inh,Cycloheximide cs,Pf growth 48h,Shiga inhibitor,Pf growth 96h,SARS PLP yeast
Cc1cccc(NC(=O)c2sc(C)nc2C)c1,i,50,i,84,i,i
CCOC(=O)c1ccc(NC(=O)C2CC2)cc1,i,22,i,72,?,i
CCN(CC)C(CNC(=O)c1cc(=O)[nH]c2ccccc12)c1ccccc1Cl (stereo not drawn),i,i,i,i,i,i
COc1ccc(Cc2nnc(-c3ccccc3)o2)cc1,nt,44,i,43,12µM,i
CCN1C(=O)[C@H]2[C@@H](c3ccc(-c4ccc5c(c4)OCO5)cc3)N3CCC[C@@]3(C(=O)OC)[C@H]2C1=O,nt,nt,?,nt,i,i
COc1cc(-c2noc(C)c2-c2ccc3[nH]ccc3c2)cc(OC)c1OC,i,i,?,i,10µM,i
COc1cc(OC)c(NC(=O)CN(C)S(=O)(=O)c2ccc(-c3ccc(=O)[nH]n3)s2)cc1Cl,i,i,2.33µM,i,i,?
O=C(CCC(=O)c1cccs1)Nc1ccccc1F,i,16,i,i,i,i
CNC(=S)NNC(=O)c1sccc1OCc1cccc(C(F)(F)F)c1,i,i,?,i,13µM,i
Cc1ccc(/C=C/S(=O)(=O)NCc2ccc(F)cc2)cc1,nt,i,10.4µM,i,?,i
CCOC(=O)C1=C(C)N=C2SCCC(=O)N2C1c1cccs1 (stereo not drawn),i,i,i,i,i,i
CNC(=S)N1CCN(S(=O)(=O)c2ccc3ccccc3c2)CC1,i,i,i,i,i,i
C=CCC1(CC=C)CCCN1C(=O)CC1C(=O)NCCN1Cc1cc(OC)cc(OC)c1 (stereo not drawn),i,i,15µM,i,?,i
O=C(CNS(=O)(=O)c1ccc(F)cc1)N1CCCCCC1,i,i,i,i,i,i
CCn1c(O)c(N=NC(=O)c2cccs2)c2ccccc21,nt,i,?,i,?,i
CCCCN(CCCC)C(=O)c1cc(Cl)ccc1[N+](=O)[O-],i,i,i,i,i,i
CCc1nc2c(oc3ccccc32)c(=O)[nH]1,i,22.1,?,i,i,i
N#C/C(=C(/N)Sc1ccc(N)cc1)c1ccccc1C(F)(F)F,nt,i,nt,i,nt,nt
Cc1cccc(C)c1OCC(=O)Nc1cccc(C(=O)O)c1,i,40.9,i,91.7,i,i
COc1cccc2cc(-c3cn4cccc(C)c4n3)c(=O)oc12,i,nt,nt,nt,nt,nt
COc1cc(OC)c(NC(=O)CNC(=O)Cn2ccc3ccccc3c2=O)cc1Cl,i,i,i,i,?,i
CCOc1ccc(N=CC2=C(O)CC(C)(C)CC2=O)cc1,i,i,i,189,i,i
CCNC(=S)NNC(=O)c1cc(C2CC2)nc2ccccc12,i,i,?,i,i,i
OCCN1CCN(c2cc(-c3ccccc3)c3ccccc3n2)CC1,i,i,?,i,13.1µM,i
COc1cc(C(C)=O)ccc1Oc1ncccn1,i,i,i,i,i,i
SMILES,NS1 function inh,Cycloheximide cs,Pf growth 48h,Shiga inhibitor,Pf growth 96h,SARS PLP yeast
O=c1oc(-c2ccc([N+](=O)[O-])cc2)nc2ccc(O)cc12,nt,i,i[5.75 µM],i,i,i
CC(C)Cn1c(S(=O)(=O)O)nc2ccccc21,i,i,?,i,i,i
O=[N+]([O-])c1ccc2nc(-c3ccccc3[N+](=O)[O-])[nH]c2c1,nt,26.3,i,i,?,i
CCCCCOc1ccc(CSc2n[nH]c(C)n2)cc1,i,i,i,i,i,i
CCCOc1ccc(-c2nnn(CC(=O)c3c[nH]c4ccccc34)n2)cc1,i,i,nt,i,i,i
O=C(CCN1CCN(c2ccccc2)CC1)NNC(=S)Nc1ccccc1Cl,nt,i,i,i,i,i
COCCNC(=S)Nc1cc(OC)c(NC(=O)c2ccco2)cc1OC,i,21.9,i,i,i,i
